Laboratory results taken from PubChem BioAssay.
The source made the active and inactive calls.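 How the source made its calls, unless noted: active means binding below the plate cutoff, the plate median minus 3 SD, with a reading above zero; inconclusive means below the plate cutoff but reading exactly zero; inactive means the rest.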

Assays:
[1] = reduced mouse 2C T cell binding to pMHC/ICAM-1 vesicles – MLPCN validation set, flow cytometry, LFA-1/ICAM-1 modulator project, pilot screen (AID 2523;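 active means response below a set limit, under 55% cells CD8-positive and vesicle-bound, and CD8 cells' 90th-percentile brightness under 279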;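 on vesicle binding response: mean PE anti-B7-1 fluorescence of CD8+ cells relative to row control; 100% = QL9-loaded vesicles with DMSO vehicle in the same plate row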); conditions: 2C mouse CD8+ T cells, at 7 µM, stronger effect = lower value; double positive events: measured here: CD8+/vesicle+ event percentage
[2] = target: Integrin beta-1 (Homo sapiens) + Integrin alpha-4 (Homo sapiens) (UniProt P13612+P05556); experiment: alpha4beta1 integrin LIBS antibody binding reduction – U937 cells, HUTS-21 mAb, flow cytometry, validation set, VLA-4 allosteric modulator project, pilot screen (AID 2674;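 active means inhibition above 50%, about 3 SD of the validation set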;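 further: antibody binding induced by the VLA-4 ligand LDV present at three times its Kd; 0% = LDV ligand with antibody and no compound and 100% = antibody without LDV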); conditions: HUTS-21 LIBS mAb binding, at 6.7 µM, stronger effect = higher value, binding induced by LDV ligand
Sequence of Integrin beta-1 (Homo sapiens) + Integrin alpha-4 (Homo sapiens) (P05556 whole entry, looked up): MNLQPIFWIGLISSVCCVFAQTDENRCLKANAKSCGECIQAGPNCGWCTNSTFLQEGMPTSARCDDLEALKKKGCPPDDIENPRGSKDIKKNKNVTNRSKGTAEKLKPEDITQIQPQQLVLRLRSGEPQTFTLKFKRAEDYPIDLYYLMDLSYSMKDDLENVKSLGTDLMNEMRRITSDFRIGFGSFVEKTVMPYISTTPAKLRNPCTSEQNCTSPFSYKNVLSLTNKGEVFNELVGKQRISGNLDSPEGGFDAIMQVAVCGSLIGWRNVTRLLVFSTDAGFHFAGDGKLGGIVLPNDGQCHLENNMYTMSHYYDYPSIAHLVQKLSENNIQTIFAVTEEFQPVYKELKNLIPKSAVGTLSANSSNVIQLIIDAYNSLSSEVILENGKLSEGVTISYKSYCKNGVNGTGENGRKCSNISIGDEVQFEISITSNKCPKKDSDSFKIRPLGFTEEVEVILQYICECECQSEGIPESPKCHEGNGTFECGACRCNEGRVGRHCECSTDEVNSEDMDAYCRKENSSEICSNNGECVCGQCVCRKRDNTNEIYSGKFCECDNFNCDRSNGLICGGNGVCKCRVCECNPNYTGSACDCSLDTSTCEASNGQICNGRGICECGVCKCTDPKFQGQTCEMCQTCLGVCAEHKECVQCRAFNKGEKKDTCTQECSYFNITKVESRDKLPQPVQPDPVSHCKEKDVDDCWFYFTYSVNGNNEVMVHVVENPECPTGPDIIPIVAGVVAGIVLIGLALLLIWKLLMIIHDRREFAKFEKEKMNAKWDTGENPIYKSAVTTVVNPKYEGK
Sequence of Integrin beta-1 (Homo sapiens) + Integrin alpha-4 (Homo sapiens) (P13612 whole entry, looked up): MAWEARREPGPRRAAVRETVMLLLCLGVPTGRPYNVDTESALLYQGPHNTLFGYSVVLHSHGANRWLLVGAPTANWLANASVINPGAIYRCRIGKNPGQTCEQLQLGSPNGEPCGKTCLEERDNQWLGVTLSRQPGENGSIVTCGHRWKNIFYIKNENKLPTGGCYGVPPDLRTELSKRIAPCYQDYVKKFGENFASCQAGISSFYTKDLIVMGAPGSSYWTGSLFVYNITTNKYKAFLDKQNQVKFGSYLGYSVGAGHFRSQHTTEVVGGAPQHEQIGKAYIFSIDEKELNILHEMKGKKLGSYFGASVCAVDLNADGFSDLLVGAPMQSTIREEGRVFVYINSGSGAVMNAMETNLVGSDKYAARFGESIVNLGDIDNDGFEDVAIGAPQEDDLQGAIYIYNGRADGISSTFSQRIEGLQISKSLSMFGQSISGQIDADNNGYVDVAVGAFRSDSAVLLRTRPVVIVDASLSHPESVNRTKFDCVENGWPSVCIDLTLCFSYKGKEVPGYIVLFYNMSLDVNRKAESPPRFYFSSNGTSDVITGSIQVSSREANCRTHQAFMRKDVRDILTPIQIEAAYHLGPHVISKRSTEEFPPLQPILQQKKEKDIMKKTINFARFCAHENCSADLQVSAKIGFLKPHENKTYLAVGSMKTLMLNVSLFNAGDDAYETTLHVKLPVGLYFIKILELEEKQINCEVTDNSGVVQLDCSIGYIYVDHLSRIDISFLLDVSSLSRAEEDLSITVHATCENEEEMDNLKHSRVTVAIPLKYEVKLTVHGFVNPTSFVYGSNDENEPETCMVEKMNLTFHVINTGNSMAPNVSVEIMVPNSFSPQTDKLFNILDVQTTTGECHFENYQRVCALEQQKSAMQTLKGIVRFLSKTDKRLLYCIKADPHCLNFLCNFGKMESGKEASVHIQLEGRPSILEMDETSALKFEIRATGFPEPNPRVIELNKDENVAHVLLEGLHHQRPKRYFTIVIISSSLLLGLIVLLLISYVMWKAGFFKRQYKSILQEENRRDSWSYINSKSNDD

[3] = calorie-restriction mimetic ROS inhibitors, yeast – validation compound set, pilot screen (AID 2706;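 active means superoxide response below 65% of plate, a cut near 3 SD across the whole screen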;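 further: yeast exposed to compound for one week at 30 degrees C before staining; 100% = mean of all compound wells on the same plate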); conditions: S. cerevisiae aging, superoxide DHE fluorescence; at 10 µM, stronger effect = lower value
[4] = target: Beta-adrenergic receptor kinase 1 (Homo sapiens) (UniProt P25098); experiment: GRK2 binders displacing RNA aptamer, biochemical, validation, human GRK2, bead flow cytometry (AID 488806;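 active means aptamer binding inhibition above 30%, about 3 SD of noise from non-fluorescent compounds; inactive means inhibition at or below 30%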); conditions: bead-bound GRK2, FAM-aptamer displacement, at 10 µM, stronger effect = higher value
Sequence of Beta-adrenergic receptor kinase 1 (Homo sapiens) (P25098 whole entry, looked up): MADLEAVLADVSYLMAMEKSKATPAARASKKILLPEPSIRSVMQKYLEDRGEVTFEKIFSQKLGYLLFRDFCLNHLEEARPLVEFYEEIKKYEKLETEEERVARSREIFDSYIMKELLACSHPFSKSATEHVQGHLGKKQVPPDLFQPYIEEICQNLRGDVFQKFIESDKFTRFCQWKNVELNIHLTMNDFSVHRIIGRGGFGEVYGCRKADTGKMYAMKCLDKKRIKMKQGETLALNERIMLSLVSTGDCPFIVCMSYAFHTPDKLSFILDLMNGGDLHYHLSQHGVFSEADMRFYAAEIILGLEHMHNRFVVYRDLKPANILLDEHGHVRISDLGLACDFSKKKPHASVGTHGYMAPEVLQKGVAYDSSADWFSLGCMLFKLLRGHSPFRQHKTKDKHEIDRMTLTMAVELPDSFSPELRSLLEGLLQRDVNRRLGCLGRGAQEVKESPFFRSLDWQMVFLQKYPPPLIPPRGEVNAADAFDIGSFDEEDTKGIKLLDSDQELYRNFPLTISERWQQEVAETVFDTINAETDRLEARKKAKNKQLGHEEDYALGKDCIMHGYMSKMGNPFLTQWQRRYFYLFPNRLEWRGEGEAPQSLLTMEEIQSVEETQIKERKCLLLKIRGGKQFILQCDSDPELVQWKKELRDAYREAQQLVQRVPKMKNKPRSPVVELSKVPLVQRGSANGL

[5] = target: Beta-2 adrenergic receptor (Homo sapiens) (UniProt P07550); experiment: agonist-induced loss of surface beta2AR – cell-based, FAP fluorogen, flow cytometry, validation set, pilot screen (AID 504459;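 active means percent response above 42, roughly 3 SD of non-fluorescent test compounds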;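 further: agonist-driven loss of surface beta2AR via internalization measured by FAP dye flow cytometry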); conditions: Am2.2-beta2AR cells, at 10 µM, stronger effect = higher value
Sequence of Beta-2 adrenergic receptor (Homo sapiens) (P07550 whole entry, looked up): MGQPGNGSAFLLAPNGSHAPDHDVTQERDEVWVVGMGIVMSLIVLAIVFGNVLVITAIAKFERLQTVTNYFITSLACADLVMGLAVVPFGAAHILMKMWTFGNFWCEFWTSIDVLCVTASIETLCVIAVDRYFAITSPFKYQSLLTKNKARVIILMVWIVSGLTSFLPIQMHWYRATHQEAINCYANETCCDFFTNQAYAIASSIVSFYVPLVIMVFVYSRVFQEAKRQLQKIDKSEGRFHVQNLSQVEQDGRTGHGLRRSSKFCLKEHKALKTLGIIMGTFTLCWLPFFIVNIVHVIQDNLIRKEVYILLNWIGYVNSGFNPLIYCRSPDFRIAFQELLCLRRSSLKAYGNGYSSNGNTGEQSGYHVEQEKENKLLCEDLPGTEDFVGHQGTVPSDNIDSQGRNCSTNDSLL

[6] = target: AP-2 complex subunit beta (Homo sapiens) (UniProt P63010); experiment: beta-arrestin/AP2 interaction blockers – biochemical, validation set, GST-AP2 beads, flow cytometry, pilot screen (AID 504541;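 active means inhibition above 54%, about 3 SD of non-fluorescent compounds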;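 further: AP2 carries R879A mutation and is captured from E. coli lysate; bead-bound FITC arrestin peptide fluorescence measuring arrestin peptide binding to AP2; 0% = DMSO wells and 100% = excess unlabeled arrestin peptide control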); conditions: FITC arrestin peptide, at 10 µM, stronger effect = higher value, AP2 beta2 appendage fragment, R879A mutant
Sequence of AP-2 complex subunit beta (Homo sapiens) (P63010 whole entry, looked up, the tested form may be a part, one chain of several): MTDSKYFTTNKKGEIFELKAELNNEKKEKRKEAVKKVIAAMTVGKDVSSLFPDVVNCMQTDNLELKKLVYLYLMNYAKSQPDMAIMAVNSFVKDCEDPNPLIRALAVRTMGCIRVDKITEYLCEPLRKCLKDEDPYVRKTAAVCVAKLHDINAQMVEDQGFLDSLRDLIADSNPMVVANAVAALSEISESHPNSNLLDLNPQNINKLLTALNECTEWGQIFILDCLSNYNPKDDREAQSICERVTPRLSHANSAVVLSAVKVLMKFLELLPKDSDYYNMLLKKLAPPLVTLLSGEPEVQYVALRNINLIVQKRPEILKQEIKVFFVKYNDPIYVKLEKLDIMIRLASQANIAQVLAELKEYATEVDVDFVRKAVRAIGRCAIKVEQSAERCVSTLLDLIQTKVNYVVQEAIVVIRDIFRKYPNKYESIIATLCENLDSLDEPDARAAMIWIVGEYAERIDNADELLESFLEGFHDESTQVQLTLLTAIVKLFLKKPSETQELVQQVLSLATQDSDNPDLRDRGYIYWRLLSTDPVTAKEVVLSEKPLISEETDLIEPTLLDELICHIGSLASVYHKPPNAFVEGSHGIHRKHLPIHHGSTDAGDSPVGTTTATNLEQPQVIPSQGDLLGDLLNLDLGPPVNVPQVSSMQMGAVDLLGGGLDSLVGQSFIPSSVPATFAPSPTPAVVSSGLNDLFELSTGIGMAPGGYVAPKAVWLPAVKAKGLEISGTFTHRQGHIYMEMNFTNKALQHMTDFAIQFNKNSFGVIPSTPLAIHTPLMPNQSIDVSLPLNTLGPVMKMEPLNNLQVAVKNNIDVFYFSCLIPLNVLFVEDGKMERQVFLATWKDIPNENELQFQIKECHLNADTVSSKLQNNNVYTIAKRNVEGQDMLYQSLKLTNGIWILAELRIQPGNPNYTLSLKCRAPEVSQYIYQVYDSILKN

[7] = cytosolic pH regulators acting via V-ATPase – S. cerevisiae, pHLuorin, HTS validation (AID 504600; in the data active means response above about 15%;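 further: plate controls were DMSO for no effect and reference compound for full effect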); conditions: V-ATPase proton transport, at 10 µM, stronger effect = higher value
[8] = system: anti-desmoglein-3 scFv antibody binding to human DSG3; experiment: blockers of pathogenic pemphigus antibody–desmoglein-3 binding – biochemical, validation compound set, bead-based, flow cytometry, pilot screen (AID 588368); conditions: Protein G beads, DSG3-Fc, scFv-GFP binding, at 10 µM, stronger effect = lower value;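 further: signal is the median channel fluorescence of bead-bound GFP antibody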
[9] = Nile Red efflux blockade in pump-expressing yeast – validation compound set, multiplex, phenotypic, pilot screen (AID 588506;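 active means efflux inhibition above 0.42, the validation set average plus 4 SD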;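 further: Nile Red retained in cells so higher fluorescence means more efflux inhibition; 0 = negative control wells and 1 = enniatin B 25 µM full block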); conditions: S. cerevisiae pump-expressing triplex, Nile Red efflux flow cytometry; at 10 µM; stronger effect = higher value; the pumps come from Candida albicans
[10] = target: ATP-binding cassette sub-family B member 6 (Homo sapiens) (UniProt Q9NP58); experiment: blockers of ABCB6-driven porphyrin uptake – K562-ABCB6 cells, flow cytometry, validation set, pilot screen (AID 588550;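 active means inhibition above the screen-wide mean plus 3 SD, about 51%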;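 further: 0% = DMSO wells and 100% = benzethonium chloride 70 µM positive control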); conditions: K562-ABCB6 porphyrin accumulation, 1 h, at 10 µM, stronger effect = higher value
Sequence of ATP-binding cassette sub-family B member 6 (Homo sapiens) (Q9NP58 whole entry, looked up): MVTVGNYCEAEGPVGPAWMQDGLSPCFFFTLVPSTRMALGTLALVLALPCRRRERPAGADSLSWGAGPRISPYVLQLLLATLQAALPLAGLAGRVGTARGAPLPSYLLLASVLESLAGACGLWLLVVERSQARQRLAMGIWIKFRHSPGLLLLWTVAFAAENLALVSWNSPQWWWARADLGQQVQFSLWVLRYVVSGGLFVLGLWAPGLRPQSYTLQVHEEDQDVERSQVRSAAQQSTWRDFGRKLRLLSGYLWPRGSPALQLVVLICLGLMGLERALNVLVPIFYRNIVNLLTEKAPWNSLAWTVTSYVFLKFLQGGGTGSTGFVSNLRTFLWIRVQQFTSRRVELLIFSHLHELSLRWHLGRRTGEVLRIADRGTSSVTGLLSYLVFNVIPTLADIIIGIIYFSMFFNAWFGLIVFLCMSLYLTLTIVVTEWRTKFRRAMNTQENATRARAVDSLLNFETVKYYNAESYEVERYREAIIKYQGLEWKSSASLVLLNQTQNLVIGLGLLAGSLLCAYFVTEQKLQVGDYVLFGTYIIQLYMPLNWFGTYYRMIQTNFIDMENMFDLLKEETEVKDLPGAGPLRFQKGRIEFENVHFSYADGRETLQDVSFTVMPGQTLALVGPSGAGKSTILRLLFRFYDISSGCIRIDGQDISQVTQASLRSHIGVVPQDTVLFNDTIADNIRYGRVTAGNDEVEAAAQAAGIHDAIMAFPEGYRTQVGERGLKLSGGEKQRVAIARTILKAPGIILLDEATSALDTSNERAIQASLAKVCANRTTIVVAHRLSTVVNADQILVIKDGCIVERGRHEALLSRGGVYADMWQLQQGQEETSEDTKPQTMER

[11] = AML differentiation inducers, ER-HoxA9 marrow cells – cell-based, GFP/MAC1 double positive, flow cytometry, validation set, primary screen (AID 588685;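 active means differentiation response of at least 50%, scaled between solvent and reference control, from cells with both markers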;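 further: compound exposure lasts four days before antibody staining and flow analysis; 0% = DMSO wells and 100% = 5 µM fulvestrant positive control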); conditions: stronger effect = higher value, normalized: vehicle 0, fulvestrant 100

CNCCc1ccccn1
inactive: vesicle binding response [1] 212% | inhibition [2] 15.1% | superoxide response (% of plate) [3] 122% | aptamer binding inhibition [4] -6% | response [5] -19.8% | inhibition [6] -12.3% | response [7] -10.1% | binding (% of control) [8] 100% | efflux inhibition (fraction of control) [9] 0 | inhibition [10] 1% | differentiation response [11] 2.89%
60%: double positive events [1]

CN(C)c1cc(NC(=O)CN2CCOCC2)c2ccccc2n1
64.4%: double positive events [1]
inactive: vesicle binding response [1] 183% | inhibition [2] -9.06% | superoxide response (% of plate) [3] 96.2% | aptamer binding inhibition [4] -2% | response [5] 2.53% | inhibition [6] -0.56% | response [7] -1.23% | binding (% of control) [8] 109% | efflux inhibition (fraction of control) [9] -0.17 | inhibition [10] 15% | differentiation response [11] -3.28%

Cc1ccc2c(CN3CCN(Cc4ccc5c(c4)OCO5)CC3)cc(=O)oc2c1C
58.4%: double positive events [1]
inactive: vesicle binding response [1] 88.4% | inhibition [2] -7.79% | superoxide response (% of plate) [3] 87.4% | aptamer binding inhibition [4] -2% | response [5] -2.16% | inhibition [6] 4.85% | response [7] -2.29% | binding (% of control) [8] 106% | efflux inhibition (fraction of control) [9] -0.28 | inhibition [10] -11% | differentiation response [11] -6.03%

CCOC(=O)/C=C1\NC(C)(C)Cc2cc(OC)c(OC)cc21
59.2%: double positive events [1]
inactive: vesicle binding response [1] 271% | inhibition [2] 5.03% | superoxide response (% of plate) [3] 102% | aptamer binding inhibition [4] 4% | response [5] 9.33% | inhibition [6] -4.08% | response [7] -1.95% | binding (% of control) [8] 101% | efflux inhibition (fraction of control) [9] 0.08 | inhibition [10] 7% | differentiation response [11] 31.2%

Fc1cccc(Cc2noc(CN3CCN(c4cnccn4)CC3)n2)c1
56.6%: double positive events [1]
inactive: vesicle binding response [1] 45.8% | inhibition [2] -3.57% | superoxide response (% of plate) [3] 108% | aptamer binding inhibition [4] -1% | response [5] -4.45% | response [7] -3.37% | binding (% of control) [8] 97.4% | efflux inhibition (fraction of control) [9] 0.11 | inhibition [10] 0% | differentiation response [11] 41.3%
active: inhibition [6] 56.4%

COc1ccc(C(=O)NC(=O)NC2(C(Cl)(Cl)Cl)OCCO2)cc1
60.6%: double positive events [1]
inactive: vesicle binding response [1] 214% | inhibition [2] -21.6% | superoxide response (% of plate) [3] 86.9% | aptamer binding inhibition [4] 4% | response [5] -20.1% | inhibition [6] 13.5% | response [7] -0.88% | binding (% of control) [8] 94.7% | efflux inhibition (fraction of control) [9] 0.12 | inhibition [10] 9% | differentiation response [11] -2.03%

O=C(C1CCCCC1)N1CC(=O)N2CCc3ccccc3C2C1 (stereo unspecified)
inactive: vesicle binding response [1] 225% | inhibition [2] -2.82% | superoxide response (% of plate) [3] 109% | aptamer binding inhibition [4] 1% | response [5] -15.4% | inhibition [6] -1.09% | response [7] -5.39% | binding (% of control) [8] 101% | efflux inhibition (fraction of control) [9] 0 | inhibition [10] 3% | differentiation response [11] 29.5%
61.4%: double positive events [1]

O=C(Nc1ccccc1)OCC1CCCN2CCCCC12 (stereo unspecified)
80%: double positive events [1]
active: differentiation response [11] 63%
inactive: vesicle binding response [1] 511% | inhibition [2] -0.27% | superoxide response (% of plate) [3] 93.9% | aptamer binding inhibition [4] -2% | response [5] -23.8% | inhibition [6] -10.6% | response [7] 1.1% | binding (% of control) [8] 112% | efflux inhibition (fraction of control) [9] -0.04 | inhibition [10] 16%

COc1cc(C(=O)OCCCN(C)C)cc(OC)c1OC
inactive: vesicle binding response [1] 180% | inhibition [2] 21.9% | superoxide response (% of plate) [3] 93.6% | aptamer binding inhibition [4] -2% | response [5] -28.8% | inhibition [6] 4.79% | response [7] 1.07% | binding (% of control) [8] 108% | efflux inhibition (fraction of control) [9] -0.09 | inhibition [10] -1% | differentiation response [11] -4.99%
60.1%: double positive events [1]

COc1ccc(CCCC(=O)O)c(C)c1
63.8%: double positive events [1]
inactive: vesicle binding response [1] 282% | inhibition [2] -9.06% | superoxide response (% of plate) [3] 92.3% | aptamer binding inhibition [4] -1% | response [5] 1.17% | inhibition [6] 5.62% | response [7] -1.31% | binding (% of control) [8] 111% | efflux inhibition (fraction of control) [9] -0.2 | inhibition [10] 17% | differentiation response [11] 0%

CCC12CN3CC(CC)(CN(C1)C31C(=O)N(C)c3ccc(C)cc31)C2=O (stereo unspecified)
59.5%: double positive events [1]
inactive: vesicle binding response [1] 181% | inhibition [2] -2.82% | superoxide response (% of plate) [3] 94.6% | aptamer binding inhibition [4] -3% | response [5] -18.8% | inhibition [6] 0.32% | response [7] 4.91% | binding (% of control) [8] 102% | efflux inhibition (fraction of control) [9] 0 | inhibition [10] -1% | differentiation response [11] -10.9%

CC(=O)OCC(OC(C)=O)C(OC(C)=O)C(OC(C)=O)C(=O)Nc1cccc(C)c1 (stereo unspecified)
inactive: vesicle binding response [1] 153% | inhibition [2] -4.52% | superoxide response (% of plate) [3] 110% | aptamer binding inhibition [4] 3% | response [5] 4.29% | inhibition [6] -4.4% | response [7] 1.1% | binding (% of control) [8] 97% | efflux inhibition (fraction of control) [9] -0.1 | inhibition [10] 2% | differentiation response [11] -10.4%
59.9%: double positive events [1]

COc1cc(NC(=O)N[C@@H](Cc2ccccc2)C(=O)O)cc(OC)c1
inactive: vesicle binding response [1] 221% | inhibition [2] 9.1% | superoxide response (% of plate) [3] 106% | aptamer binding inhibition [4] 3% | response [5] -10.8% | inhibition [6] -3.53% | binding (% of control) [8] 105% | efflux inhibition (fraction of control) [9] -0.09 | inhibition [10] 2% | differentiation response [11] 0.92%
active: response [7] 22.2%
62.8%: double positive events [1]
